Results from the supplement of paper PMC11219838.
A number with no mark means an inactive call.

Experiments:
Details in all cases: 60 µM; 5 days; temperature: 20 °C
Meloidogyne hapla J2 = assay: proportion of mobile M. hapla J2 relative to DMSO control (fraction of DMSO control); higher = more viable, less nematicidal, active = 0.7 or less
Outline: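 Compound was pinned to 60 µM final (0.6% v/v DMSO) into 96-well wells, each holding about 25 M. hapla J2 in distilled water. Plates were sealed and shaken for 5 days at 20 °C and 200 rpm, then given 2 µL 1 M NaOH per well. Microscopic mobility scores were normalised to the mean of the plate's own DMSO wells, eight per plate, with two biological replicates averaged.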

[1] = tested on: Caenorhabditis elegans dauer (daf-2(e1370)); assay: proportion of mobile C. elegans dauer larvae relative to DMSO control (fraction of DMSO control); higher = more viable, less nematicidal, active = 0.63 or less; extreme values may be limits of the assay
Outline: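 Synchronized C. elegans larvae were kept for 48 h at 25 °C on MYOB plates seeded with E. coli OP50 to induce dauer formation, and roughly 20 dauers were transferred into each well of a 96-well plate containing liquid NGM. Compound was pinned in to a final concentration of 60 µM with 0.6% v/v DMSO, and the sealed plates were shaken at 200 rpm for 5 days at 20 °C. The fraction of mobile worms was scored under a dissection microscope against DMSO-only wells and averaged across two biological replicates.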

Ditylenchus dipsaci = assay: proportion of mobile D. dipsaci (mixed stage) relative to DMSO control (fraction of DMSO control); higher = more viable, less nematicidal, active = 0.86 or less; extreme values may be limits of the assay
Outline: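 Mobility values are relative to DMSO controls and are averages of two biological replicates. For each well of a 96-well plate, about 20 D. dipsaci worms, grown on pea plants in Gamborg B-5 agar and funnel-extracted into water, were dispensed in distilled water. Plates received pinned compound at 60 µM final with 0.6% v/v DMSO and were sealed and shaken at 200 rpm for 5 days at 20 °C before 2 µL 1 M NaOH was added and mobile worms were scored by microscope.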

SMILES	proportion of mobile M. hapla J2 (Meloidogyne hapla J2)	proportion of mobile C. elegans dauer larvae [1]	proportion of mobile D. dipsaci (Ditylenchus dipsaci)
Cc1ccc(-c2noc(-c3ccc4c(c3)OCCO4)n2)cc1	1	0.615 (active)	1
CCn1c(SCc2nc(-c3ccccc3)no2)nc2ccccc21	1.02	1	1
Clc1ccccc1-c1noc(COc2ccc(Br)cc2)n1	1.05	1	1
COc1ccc(C(=O)Nc2ccc(-c3nnc(SCc4ccccc4)o3)cc2)cc1	1.07	1	1
Cc1cc(OCc2nc(-c3ccncc3)no2)cc(C)c1Br	1.03	1	1
Clc1ccc(-c2noc(-c3ccccc3Cl)n2)cc1	0.927	1	1
Cc1cc(OCc2nc(-c3ccccn3)no2)c(C)cc1Br	0.711	1	1
Cc1ccc(OCc2nc(-c3cccnc3)no2)c(Br)c1	0.992	1	1
COc1cccc(-c2noc(CSc3ccccc3)n2)c1	1.03	1	1
O=C(CSc1nnc(-c2ccc(Br)cc2)o1)NC1CCCCC1	1.04	1	1
Cc1cccc(OCc2nc(-c3ccccc3Cl)no2)c1	1.08	1	1
Cc1ccc(-c2nnc(SCC(=O)NCc3ccccc3)o2)cc1	1.04	1	1
Ic1ccccc1-c1nc(-c2cccnc2)no1	1.02	1	1
Clc1cc(Br)ccc1OCc1nc(-c2ccccc2)no1	0.818	1	1
COc1ccccc1-c1nc(-c2cccc(Br)c2)no1	1.04	1	1
Cc1cc(C)cc(OCc2nc(-c3ccccc3Cl)no2)c1	0.978	1	1
Cc1ccccc1CSc1nnc(-c2ccncc2)o1	0.754	1	1
FC(F)(F)c1cccc(-c2noc(-c3cccs3)n2)c1	0.893	1	1
Brc1ccc(-c2nc(-c3ccncc3)no2)cc1	0.953	0.767	1
O=C(CSc1nnc(-c2ccccc2)o1)Nc1cc(C(F)(F)F)ccc1Cl	1.04	1	1
O=C(CSc1nnc(-c2ccccc2Cl)o1)c1ccc2c(c1)CCCC2	0.914	1	1
CC(=O)Nc1ccc(C(=O)CSc2nnc(-c3cccc(Br)c3)o2)cc1	1.01	1	1
O=C(CSc1nnc(-c2ccccc2)o1)Nc1ccc(Br)cc1F	0.992	1	1
O=C(Nc1ccccc1-c1nc(-c2ccncc2)no1)c1cccc(Cl)c1	1.04	1	1
CSc1ccccc1-c1nc(-c2cccnc2)no1	1.07	0.684	1

SMILES	proportion of mobile M. hapla J2 (Meloidogyne hapla J2)	proportion of mobile C. elegans dauer larvae [1]	proportion of mobile D. dipsaci (Ditylenchus dipsaci)
Cc1ccc(-c2noc(COc3cccc(C)c3)n2)cc1	0.972	1	1
Cc1ccc(-c2nc(-c3ccncc3)no2)cc1Cl	0.852	1	1
Cc1ccc(-c2nc(-c3ccccn3)no2)cc1C	1.03	1	1
COc1ccc(Cl)cc1-c1noc(-c2cccc(C)c2)n1	1.05	1	1
COc1ccc(OC(C)c2nc(-c3cccnc3)no2)cc1 (centres undefined)	0.966	1	1
CN(C)C(=O)c1ccccc1-c1nc(-c2ccc(Cl)cc2)no1	0.963	1	1
COc1ccc(-c2noc(-c3cccc(F)c3)n2)cc1	1	1	1
Cc1ccc(-c2noc(-c3cc(C)cc(C)c3)n2)cc1	0.719	1	1
CC(Sc1nnc(-c2ccco2)o1)C(=O)NC(c1ccccc1)c1ccccc1 (centres undefined)	1.05	1	1
COc1ccc(-c2noc(COc3ccc(Cl)cc3)n2)cc1	1.04	1	1
Cc1ccccc1-c1nnc(SCc2ccc(F)cc2)o1	0.939	1	1
COc1cccc(-c2noc(-c3c(F)cccc3F)n2)c1	0.953	1	1
CCOc1nc(-c2ccccc2)ccc1-c1noc(-c2cccc(OC)c2)n1	0.759	1	1
COc1ccc(-c2nnc(SCC(=O)Nc3cc(Cl)ccc3C)o2)cc1	0.904	1	1
COc1ccc(-c2noc(-c3cccc(C)c3)n2)cc1	1.08	0.889	1
COC(=O)c1ccc(Cl)c(NC(=O)CSc2nnc(-c3ccc(Cl)cc3)o2)c1	0.77	1	1
c1ccc(-c2nnc(SCc3nc4ccccc4[nH]3)o2)cc1	1.04	1	1
COc1nc(-c2ccc(Cl)cc2)ccc1-c1noc(C)n1	1.03	1	1
COc1ccc(-c2noc(-c3ccc(Cl)cc3)n2)cc1	0.983	0.778	1
Clc1cccc(-c2nc(-c3cccnc3)no2)c1	0.312 (active)	1	1
Clc1ccc(-c2nnc(SCc3ccccc3)o2)cc1	0.827	1	1
CCc1ccc(OCc2nc(-c3ccc(Cl)cc3)no2)cc1	1.03	1	1
Cc1ccc(-c2noc(C3CCCCC3)n2)cc1	1.05	1	1
O=C(CSc1nnc(-c2ccncc2)o1)Nc1ccc(Cl)cc1Cl	0.57 (active)	1	1
Cc1ccc(SC(C)c2nc(-c3ccncc3)no2)cc1 (centres undefined)	0.861	0.8	1

SMILES	proportion of mobile M. hapla J2 (Meloidogyne hapla J2)	proportion of mobile C. elegans dauer larvae [1]	proportion of mobile D. dipsaci (Ditylenchus dipsaci)
COc1nc(-c2ccccc2)ccc1-c1noc(-c2ccccc2Cl)n1	0.989	1	1
COc1ccc(Cl)cc1-c1nc(-c2ccc3c(c2)OCO3)no1	0.957	1	1
Nc1nc(CSc2nnc(-c3ccccc3)o2)cs1	0.752	1	1
COc1nc(C)ccc1-c1noc(-c2ccc(C)cc2)n1	0.926	1	1
CC(=O)Nc1cccc(-c2nnc(SCc3ccc(F)cc3)o2)c1	0.959	1	1
Clc1cc(Br)ccc1OCc1nc(-c2ccncc2)no1	0.953	0.929	1
Fc1ccc(-c2nc(-c3cccc(C(F)(F)F)c3)no2)cc1	0.939	1	1
O=C(CSc1nnc(-c2cccc(Br)c2)o1)c1ccccc1	1.02	1	0.714 (active)
CN(C)c1ccc(-c2nnc(SCc3ccccc3)o2)cc1	0.991	1	1
O=C(CSc1nnc(-c2cccc(Br)c2)o1)Nc1ccccn1	0.951	1	1
Cc1cccc(OCc2nc(-c3ccccc3)no2)c1	1.04	1	1
N#Cc1ccc(OCc2nc(-c3cccs3)no2)cc1	0.908	1	1
O=C(Nc1ccc(-c2noc(COc3ccccc3Cl)n2)cc1)c1ccccn1	1.02	1	1
Cc1cc(OCc2nc(-c3ccccn3)no2)ccc1Cl	0.834	1	1
N#Cc1cccc(CSc2nnc(-c3ccncc3)o2)c1	0.745	1	1
CCOc1ccccc1-c1nnc(SCc2ccc(C(=O)OC)o2)o1	0.904	1	1
Cc1ccc(-c2noc(COc3ccc(C)cc3C)n2)cc1	1.02	1	1
COc1nc(C)ccc1-c1noc(-c2ccc(Cl)cc2)n1	0.832	1	1
COC(=O)c1ccc(NC(=O)CSc2nnc(-c3ccc(Cl)cc3Cl)o2)cc1	0.929	1	1
CCOc1nc(-c2ccc(C)cc2)ccc1-c1noc(-c2cccnc2)n1	0.842	1	1
CCc1nnc(NC(=O)CSc2nnc(-c3ccc(Cl)cc3Cl)o2)s1	0.875	1	1
CCN(CC)C(=O)CSc1nnc(-c2ccc(Br)cc2)o1	1.04	1	1
O=C(CSc1nnc(-c2ccco2)o1)Nc1cccc2ccccc12	0.956	1	1
